Reference: ChEMBL document CHEMBL3988442, “University of Dundee, Small-Polar-MMV Screening Library” (2021)
For some assays here: Potency and affinity values are given separately.

Key:
Parameters in all cases: scale not given: direction of the effect not stated beside the values
[1] = biological target: Protein translocase subunit SecA (Escherichia coli (strain K12)) (UniProt P10408); test: Assay to Identify E. coli SecA ATPase Inhibitors; format: functional; settings: 30 µM
[2] = biological target: T1, Ubiquitin-activating enzyme e1, putative (Leishmania donovani (strain BPK282A1)) (UniProt E9BSI1); test: Leishmania donovani Ubiquitin Activating Enzyme (LdE1); format: functional; settings: 30 µM
T1 sequence (whole entry): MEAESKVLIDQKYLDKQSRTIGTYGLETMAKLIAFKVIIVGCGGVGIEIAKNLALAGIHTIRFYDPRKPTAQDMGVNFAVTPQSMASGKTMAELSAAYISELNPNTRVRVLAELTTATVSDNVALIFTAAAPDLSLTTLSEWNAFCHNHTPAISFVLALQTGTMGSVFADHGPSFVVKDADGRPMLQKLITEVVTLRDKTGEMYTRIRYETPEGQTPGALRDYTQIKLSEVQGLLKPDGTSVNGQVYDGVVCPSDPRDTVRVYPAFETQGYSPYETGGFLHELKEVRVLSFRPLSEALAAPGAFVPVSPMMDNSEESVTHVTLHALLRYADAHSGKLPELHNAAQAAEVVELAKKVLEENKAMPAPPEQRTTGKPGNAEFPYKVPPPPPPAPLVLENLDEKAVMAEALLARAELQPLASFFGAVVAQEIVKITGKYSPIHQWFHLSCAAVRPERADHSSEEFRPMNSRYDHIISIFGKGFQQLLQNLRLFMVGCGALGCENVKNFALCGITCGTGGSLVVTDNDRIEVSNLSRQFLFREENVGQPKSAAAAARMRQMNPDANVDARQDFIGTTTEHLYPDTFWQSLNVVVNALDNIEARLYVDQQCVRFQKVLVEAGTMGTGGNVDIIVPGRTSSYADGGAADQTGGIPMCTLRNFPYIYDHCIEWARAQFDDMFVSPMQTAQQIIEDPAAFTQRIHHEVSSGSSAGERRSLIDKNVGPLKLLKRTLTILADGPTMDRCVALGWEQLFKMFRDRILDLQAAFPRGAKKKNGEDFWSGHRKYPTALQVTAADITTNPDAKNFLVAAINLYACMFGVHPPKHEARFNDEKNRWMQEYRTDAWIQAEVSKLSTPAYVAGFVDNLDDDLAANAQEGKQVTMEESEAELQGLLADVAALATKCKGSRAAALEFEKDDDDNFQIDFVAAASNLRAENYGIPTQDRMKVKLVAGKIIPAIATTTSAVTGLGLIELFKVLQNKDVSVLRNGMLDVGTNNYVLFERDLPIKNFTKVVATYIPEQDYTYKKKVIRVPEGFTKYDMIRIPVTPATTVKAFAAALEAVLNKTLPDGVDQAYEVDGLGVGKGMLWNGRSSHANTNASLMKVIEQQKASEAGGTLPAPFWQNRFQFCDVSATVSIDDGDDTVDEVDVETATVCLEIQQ

[3] = biological target: AMP-activated protein kinase, AMPK (Homo sapiens) (UniProt P54646+O43741+P54619+Q9UGJ0+Q9Y478+Q13131+Q9UGI9); test: AMP-dependent Kinase enzyme assay. An in vitro enzyme assay that detects ADP turnover that is directly proportional to AMPK activity. This uses naive AMPK that is activated during the assay with MK-8722; format: functional; settings: 30 µM
[4] = biological target: Sialic acid-binding Ig-like lectin 9 (Homo sapiens) (UniProt Q9Y336); test: Hs-Siglec9 ALPHAscreen SOP 20170721; settings: 10 µM
[5] = tested on: Trypanosoma cruzi; test: Trypanosoma cruzi phosphomannomutase and mannose-1-phosphate guanylyltransferase assay; format: functional; settings: 10 µM
[6] = biological target: T2, Arginase-2, mitochondrial (Homo sapiens) (UniProt P78540); test: in vitro enzyme assay to detect the production of urea directly proportional to the activity of Arginase II; format: functional; settings: 33.3 µM; note: in the data most compounds retested in dose-response had high values
T2 sequence (whole entry): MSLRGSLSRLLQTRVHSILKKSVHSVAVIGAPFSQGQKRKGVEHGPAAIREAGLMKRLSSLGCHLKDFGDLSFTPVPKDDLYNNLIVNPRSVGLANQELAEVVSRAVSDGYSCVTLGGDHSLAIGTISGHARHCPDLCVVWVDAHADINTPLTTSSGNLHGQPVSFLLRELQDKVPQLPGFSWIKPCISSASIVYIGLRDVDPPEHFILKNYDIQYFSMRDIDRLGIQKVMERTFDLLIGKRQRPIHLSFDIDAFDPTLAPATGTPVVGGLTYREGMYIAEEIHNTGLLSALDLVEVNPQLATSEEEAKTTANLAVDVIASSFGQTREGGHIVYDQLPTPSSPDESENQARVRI

[7] = biological target: T3, Proteasome subunit beta (Trypanosoma cruzi) (UniProt O96673); test: Trypanosoma cruzi proteasome chymotrypsin-like activity (TcProtChymo) assay.; note: in the data most compounds retested in dose-response had high values; format: functional; settings: 9.37 µM
T3 sequence (whole entry): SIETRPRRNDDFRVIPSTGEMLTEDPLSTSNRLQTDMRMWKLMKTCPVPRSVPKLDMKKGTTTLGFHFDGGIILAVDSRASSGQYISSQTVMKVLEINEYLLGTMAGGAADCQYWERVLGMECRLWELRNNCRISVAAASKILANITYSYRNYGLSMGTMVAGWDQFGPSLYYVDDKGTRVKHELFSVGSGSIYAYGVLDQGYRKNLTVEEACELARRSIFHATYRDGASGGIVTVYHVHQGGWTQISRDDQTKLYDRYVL

[8] = species: Homo sapiens; test: To identify inhibition of the IFN signalling (Jak-Stat) pathway via expression of an eGFP reporter gene under the control of an IFN-stimulated response element (ISRE) containing MxA promoter.; format: functional; settings: 30 µM
[9] = biological target: T4, Tyrosyl-tRNA synthetase, putative (Trypanosoma cruzi (strain CL Brener)) (UniProt Q4DSP6); test: Trypanosoma cruzi tyrosyl tRNA synthetase (TcYRS) _High Tyrosine SOP; format: functional; settings: 30 µM; note: in the data most compounds retested in dose-response had high values
T4 sequence (whole entry): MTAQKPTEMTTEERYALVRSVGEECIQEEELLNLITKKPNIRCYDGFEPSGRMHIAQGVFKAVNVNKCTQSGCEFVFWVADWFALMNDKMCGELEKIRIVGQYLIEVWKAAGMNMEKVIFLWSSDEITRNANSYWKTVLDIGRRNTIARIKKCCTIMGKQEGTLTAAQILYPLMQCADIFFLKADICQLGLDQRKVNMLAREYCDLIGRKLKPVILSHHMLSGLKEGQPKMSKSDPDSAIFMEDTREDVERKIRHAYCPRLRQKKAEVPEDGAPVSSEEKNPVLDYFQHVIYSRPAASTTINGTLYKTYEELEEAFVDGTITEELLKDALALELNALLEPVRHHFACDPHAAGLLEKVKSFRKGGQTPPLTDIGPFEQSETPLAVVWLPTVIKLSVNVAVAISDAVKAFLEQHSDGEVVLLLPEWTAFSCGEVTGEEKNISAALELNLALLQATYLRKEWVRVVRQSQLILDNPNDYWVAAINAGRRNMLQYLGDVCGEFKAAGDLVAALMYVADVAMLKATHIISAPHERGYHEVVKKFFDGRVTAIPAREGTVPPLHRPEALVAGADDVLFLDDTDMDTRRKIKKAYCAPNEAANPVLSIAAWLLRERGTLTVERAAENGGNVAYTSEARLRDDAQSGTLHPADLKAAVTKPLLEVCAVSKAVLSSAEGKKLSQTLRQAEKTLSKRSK

[10] = biological target: T4, Tyrosyl-tRNA synthetase, putative (Trypanosoma cruzi (strain CL Brener)); test: Trypanosoma cruzi tyrosyl tRNA synthetase (TcYRS) SOP; format: functional; settings: 30 µM
[11] = biological target: Chromo domain-containing protein 1 (Saccharomyces cerevisiae (strain ATCC 204508 / S288c) (Baker's yeast)) (UniProt P32657); test: ScCHD-1 Enzyme Inhibition Assay; format: functional; settings: 30 µM; note: in the data most compounds retested in dose-response had high values
Chromo domain-containing protein 1 (Saccharomyces cerevisiae (strain ATCC 204508 / S288c) (Baker's yeast)), sequence (P32657 whole entry, the tested form may be a part): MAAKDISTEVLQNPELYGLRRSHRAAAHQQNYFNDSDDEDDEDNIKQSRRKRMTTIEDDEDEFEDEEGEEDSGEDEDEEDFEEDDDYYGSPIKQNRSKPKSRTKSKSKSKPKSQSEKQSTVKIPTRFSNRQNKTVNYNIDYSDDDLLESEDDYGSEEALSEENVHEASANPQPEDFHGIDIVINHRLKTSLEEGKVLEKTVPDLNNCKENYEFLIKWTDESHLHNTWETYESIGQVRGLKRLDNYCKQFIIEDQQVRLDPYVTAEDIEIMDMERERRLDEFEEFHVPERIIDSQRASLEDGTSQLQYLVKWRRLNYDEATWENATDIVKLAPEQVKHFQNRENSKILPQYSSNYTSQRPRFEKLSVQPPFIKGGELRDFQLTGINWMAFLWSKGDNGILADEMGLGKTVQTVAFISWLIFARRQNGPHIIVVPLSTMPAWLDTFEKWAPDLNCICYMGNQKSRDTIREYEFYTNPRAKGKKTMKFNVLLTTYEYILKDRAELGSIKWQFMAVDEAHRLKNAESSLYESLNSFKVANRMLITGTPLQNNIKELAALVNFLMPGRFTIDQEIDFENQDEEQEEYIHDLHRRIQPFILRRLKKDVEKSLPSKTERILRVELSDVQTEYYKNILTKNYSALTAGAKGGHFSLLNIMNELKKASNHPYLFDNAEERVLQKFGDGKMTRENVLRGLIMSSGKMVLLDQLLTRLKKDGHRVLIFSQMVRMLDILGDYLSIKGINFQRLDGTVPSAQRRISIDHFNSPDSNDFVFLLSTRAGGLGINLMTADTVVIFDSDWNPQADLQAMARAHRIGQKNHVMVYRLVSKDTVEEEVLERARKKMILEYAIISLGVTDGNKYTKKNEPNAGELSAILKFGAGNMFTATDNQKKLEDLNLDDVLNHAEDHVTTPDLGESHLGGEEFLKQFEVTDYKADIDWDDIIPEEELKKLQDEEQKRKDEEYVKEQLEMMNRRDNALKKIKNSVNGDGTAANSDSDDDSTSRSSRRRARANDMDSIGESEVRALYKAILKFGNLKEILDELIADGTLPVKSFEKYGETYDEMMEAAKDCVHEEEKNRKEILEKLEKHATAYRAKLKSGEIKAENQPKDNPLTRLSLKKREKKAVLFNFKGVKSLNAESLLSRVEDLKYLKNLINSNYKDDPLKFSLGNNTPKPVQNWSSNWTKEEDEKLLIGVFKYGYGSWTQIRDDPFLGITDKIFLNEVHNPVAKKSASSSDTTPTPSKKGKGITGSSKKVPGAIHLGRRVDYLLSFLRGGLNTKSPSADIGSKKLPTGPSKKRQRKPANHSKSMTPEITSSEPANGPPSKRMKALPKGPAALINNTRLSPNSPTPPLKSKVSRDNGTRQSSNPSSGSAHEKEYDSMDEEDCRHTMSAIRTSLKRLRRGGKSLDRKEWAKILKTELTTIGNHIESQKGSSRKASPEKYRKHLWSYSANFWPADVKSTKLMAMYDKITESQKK

Sialic acid-binding Ig-like lectin 9 (Homo sapiens), sequence (Q9Y336 whole entry): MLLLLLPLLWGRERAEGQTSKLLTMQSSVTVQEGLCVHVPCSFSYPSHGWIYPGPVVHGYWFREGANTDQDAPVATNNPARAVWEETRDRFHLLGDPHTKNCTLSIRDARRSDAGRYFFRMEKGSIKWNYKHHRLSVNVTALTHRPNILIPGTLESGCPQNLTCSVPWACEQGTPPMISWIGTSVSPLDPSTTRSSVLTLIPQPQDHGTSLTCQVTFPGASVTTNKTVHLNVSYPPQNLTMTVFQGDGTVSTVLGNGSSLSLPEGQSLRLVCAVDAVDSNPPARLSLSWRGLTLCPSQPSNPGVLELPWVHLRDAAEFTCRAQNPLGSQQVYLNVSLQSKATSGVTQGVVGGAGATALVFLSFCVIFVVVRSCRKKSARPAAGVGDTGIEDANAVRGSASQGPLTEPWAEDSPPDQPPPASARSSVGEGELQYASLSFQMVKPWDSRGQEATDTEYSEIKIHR
Protein translocase subunit SecA (Escherichia coli (strain K12)), sequence (P10408 whole entry): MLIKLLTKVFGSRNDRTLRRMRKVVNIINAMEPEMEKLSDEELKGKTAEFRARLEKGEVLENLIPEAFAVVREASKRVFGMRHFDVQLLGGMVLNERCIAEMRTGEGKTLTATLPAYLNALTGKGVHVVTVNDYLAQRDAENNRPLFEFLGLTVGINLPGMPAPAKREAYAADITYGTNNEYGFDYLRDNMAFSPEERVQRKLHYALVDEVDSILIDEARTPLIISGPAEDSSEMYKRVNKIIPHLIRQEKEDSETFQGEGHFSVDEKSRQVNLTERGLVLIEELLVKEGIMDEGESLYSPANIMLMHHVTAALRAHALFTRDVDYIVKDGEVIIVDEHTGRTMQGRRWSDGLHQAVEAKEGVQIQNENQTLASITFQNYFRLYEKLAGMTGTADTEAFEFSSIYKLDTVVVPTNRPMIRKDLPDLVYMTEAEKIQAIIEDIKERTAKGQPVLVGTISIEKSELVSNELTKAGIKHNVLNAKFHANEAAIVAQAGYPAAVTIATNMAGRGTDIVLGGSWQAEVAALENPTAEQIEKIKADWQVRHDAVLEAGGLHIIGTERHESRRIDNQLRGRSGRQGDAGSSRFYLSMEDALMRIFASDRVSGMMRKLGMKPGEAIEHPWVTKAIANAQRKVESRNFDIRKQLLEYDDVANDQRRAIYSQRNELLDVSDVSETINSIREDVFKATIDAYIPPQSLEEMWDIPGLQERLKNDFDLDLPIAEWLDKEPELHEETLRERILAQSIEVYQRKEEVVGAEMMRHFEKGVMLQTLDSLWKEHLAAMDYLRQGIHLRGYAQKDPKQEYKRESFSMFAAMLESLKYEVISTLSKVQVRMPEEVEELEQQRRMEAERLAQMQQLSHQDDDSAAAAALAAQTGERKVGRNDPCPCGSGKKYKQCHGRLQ

SMILES	Percent Effect [1]	Percent Effect [2]	Percent Effect [3]	Percent Effect [4]	Percent Effect [5]	Percent Effect [6]	Percent Effect [7]	Percent Effect [8]	Percent Effect [9]	Percent Effect [10]	Percent Effect [11]
O=C(C1CC1)N1CCN(Cc2coc(-c3ccc(Cl)cc3)n2)CC1	-5.03%	-7.79%	1.6%	13.9%	8.8%	-1.42%	-3.38%	43%	3.88%	0%	-5.59%
Cn1cccc1C(=O)N1CCCN(CCCc2ccccc2)CC1	4.69%	-11%	-4.66%	8.38%	-2.38%	-14.8%	14.3%	18.6%	9.38%	16.1%	-3.52%
CC(C)CNC(=O)c1c(-n2cnnn2)sc2c1CCC2	-4.85%	13.2%	3.3%	0.76%	0.0974%	0%	10.4%	-15.7%	2.13%	15.6%	-4.29%
COc1ccc(C2CCCN2C(=O)c2csc(NC(C)=O)n2)cc1 (configuration not stated)	-5.5%	18.2%	41.8%	-5.49%	-3.37%	2.85%	4.56%	17.3%	6.8%	12.2%	-8.21%
c1ccc(Cc2noc(CNC3CCc4ncnn4C3)n2)cc1 (configuration not stated)	-2.79%	16.2%	-4.03%	4.98%	3.81%	-3.88%	8.44%	1.98%	10.9%	25.6%	-5.11%
CCn1nc(-c2ccccc2F)ccc1=O	-4.01%	0%	-2.64%	-3.3%	-9.29%	-12.7%	4.55%	11.8%	-1.07%	8.64%	-2.39%
CCn1cc(NC(=O)NCC(O)CN2CCc3ccccc3C2)cn1 (configuration not stated)	-1.09%	23.4%	-8.59%	-13.8%	-0.0979%	-6.53%	18.2%	34.1%	8.57%	30.6%	-18.1%
CCCS(=O)(=O)N1CCN(c2cc(-n3nc(C)cc3C)nc(C)n2)CC1	-2.23%	0%	-0.103%	1.6%	7.57%	2.76%	10.7%	-11%	2.15%	-3.7%	-4.3%
CC(=O)N1CCCC1c1nccc(C)n1 (configuration not stated)	-4.82%	8%	9.75%	7.48%	-0.984%	3.5%	4.67%	3.01%	3.19%	11.5%	-1.52%
c1cncc(C2COC3(CCN(CC4CC4)CC3)C2)c1 (configuration not stated)	-5.88%	5.41%	0.748%	-4.23%	-1.17%	4.58%	12.9%	-13.5%	8.91%	1.22%	-3.69%
CN(Cc1ccccn1)C1COC2(CCN(Cc3nccs3)CC2)C1 (configuration not stated)	-4.64%	21.3%	-8.85%	-0.12%	1.35%	-57.5%	12.8%	5.05%	5.21%	20%	-11.7%
CNC(=O)C1CCN(C(=O)c2cccn2Cc2cccs2)CC1	-4.47%	-2.6%	1.37%	-5.3%	-5.99%	2.85%	6.25%	40.1%	6.8%	9.76%	-7.72%
Cc1cccc(CN2CCN(Cc3ccccc3)CC(O)C2)n1 (configuration not stated)	-1.78%	0%	-4.59%	2.56%	-0.193%	-1.43%	9.14%	4.22%	8.99%	19.5%	-3.04%
O=C(NCC1CC1)N1CCN(Cc2ccc3c(c2)OCCO3)CC1	-2.95%	5.26%	1.09%	12.6%	3.08%	1.08%	4.99%	20%	3.45%	13.6%	0.382%
Cc1c[nH]c(CN(C)C(=O)C2CC(=O)N(Cc3ccncc3)C2)n1 (configuration not stated)	-3.45%	5.41%	-2.63%	-5.87%	-5.77%	-1.24%	8.33%	0.971%	-1.07%	1.24%	-4.02%
O=S(=O)(c1cccs1)N1CCCn2cnc(CN3CCCC3)c2C1	-4.49%	10.7%	-0.197%	0.986%	-3.48%	-60.4%	13.8%	7.16%	4.17%	12.5%	-7.45%
CCOc1nnc(CN(C)CC2CCCN2c2cccnn2)s1 (configuration not stated)	-2.36%	7.89%	-1.61%	-2.87%	3.41%	-8.28%	20.2%	-2.35%	3.19%	10.4%	-4.84%
CC1c2ncc(CNC(=O)C3CC3)n2CCN1Cc1cnn(C)c1 (configuration not stated)	-0.181%	8%	-3.48%	-1.35%	6.56%	-55.4%	13.8%	5.07%	3.12%	12.5%	-7.95%
Cc1cc(C)c(CNC(=O)NCC(O)COc2ccccc2)c(=O)[nH]1 (configuration not stated)	-9.63%	7.89%	4.9%	1.32%	-0.84%	-0.719%	-1.1%	12%	1.48%	-1.24%	-2.07%
CC(C)Cc1ccc(S(=O)(=O)Nc2ccc(=O)n(C)c2)cc1	-3.52%	25.3%	-59.7%	-2.55%	3.31%	0%	15.5%	69%	6.4%	21.5%	-7.97%
CCC(OC)C(=O)N1CCc2nc(NC)nc(C(=O)N3CCCC3)c2C1 (configuration not stated)	-2.18%	2.74%	-1.95%	7.16%	-1.39%	-9.58%	15.5%	19.2%	5.21%	16.1%	-3.16%
COc1ccc(CN(C)C(=O)NCc2c(C)cc(C)[nH]c2=O)cc1	-4.97%	15.8%	-2.27%	-2.15%	-0.84%	1.08%	2.12%	9.7%	3.45%	18.5%	-0.177%
